For 6 compounds, composite z-score and z-score results are on record in PubChem BioAssay.

Activity calls are given as the source filed them.

Test [1] is described as follows: binders of probe aFSTL3 on microarray, primary screen, stem cell growth factor project, biochemical, small-molecule microarray, fluorescence 635/667 (AID 1064).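 Note: measures binding of the biotinylated anti-FSTL3 antibody to printed compounds.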 The settings on record: higher = more signal.
The nature of test [2]: binders from COS7 lysate, DM2A8 probe, primary screen, torsin A project, cell lysate, small-molecule microarray, fluorescence 635/667 (AID 1065). The settings on record: higher = more signal, COS7 lysate expressing mutant human TOR1A.
Test [3] in a line: binders of probe aFGF2 on microarray, primary screen, stem cell growth factor project, biochemical, small-molecule microarray, fluorescence 635/667 (AID 1067).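 Note: measures binding of biotinylated aFGF2 protein to printed compounds on slides; z-score merges feature fluorescence and signal-to-noise across triplicate slides.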 The settings on record: higher = more signal.
The nature of test [4]: binders of probe aFGF10 on microarray, primary screen, stem cell growth factor project, biochemical, small-molecule microarray, fluorescence 635/667 (AID 1071).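 Note: score merges 667 nm spot intensity and signal to noise from triplicate slides.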 The settings on record: higher = more signal.
Test [5] has as its target Neurogenic locus notch homolog protein 2 (Homo sapiens) (UniProt Q04721). The test can be described thus: Notch2 binders on small-molecule microarrays, primary screen, biochemical, small-molecule microarray, 635 nm fluorescence, stem cell growth factors (AID 1073). The settings on record: Notch2 binding, higher = more signal.
The target in test [6] is Pro-neuregulin-1, membrane-bound isoform (Homo sapiens) (UniProt Q02297). The test can be described thus: NRG1 binders on small-molecule microarrays, primary screen, psychiatric disease protein project, biochemical, small-molecule microarray, fluorescence 635/667 (AID 1075).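 Note: score combines 667 nm spot fluorescence with signal to noise.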 The settings on record: NRG1 binding, 635 nm fluorescence, higher = more signal.
Sequence of Pro-neuregulin-1, membrane-bound isoform (Homo sapiens) (Q02297 whole entry, looked up, the tested form may be a part, canonical isoform): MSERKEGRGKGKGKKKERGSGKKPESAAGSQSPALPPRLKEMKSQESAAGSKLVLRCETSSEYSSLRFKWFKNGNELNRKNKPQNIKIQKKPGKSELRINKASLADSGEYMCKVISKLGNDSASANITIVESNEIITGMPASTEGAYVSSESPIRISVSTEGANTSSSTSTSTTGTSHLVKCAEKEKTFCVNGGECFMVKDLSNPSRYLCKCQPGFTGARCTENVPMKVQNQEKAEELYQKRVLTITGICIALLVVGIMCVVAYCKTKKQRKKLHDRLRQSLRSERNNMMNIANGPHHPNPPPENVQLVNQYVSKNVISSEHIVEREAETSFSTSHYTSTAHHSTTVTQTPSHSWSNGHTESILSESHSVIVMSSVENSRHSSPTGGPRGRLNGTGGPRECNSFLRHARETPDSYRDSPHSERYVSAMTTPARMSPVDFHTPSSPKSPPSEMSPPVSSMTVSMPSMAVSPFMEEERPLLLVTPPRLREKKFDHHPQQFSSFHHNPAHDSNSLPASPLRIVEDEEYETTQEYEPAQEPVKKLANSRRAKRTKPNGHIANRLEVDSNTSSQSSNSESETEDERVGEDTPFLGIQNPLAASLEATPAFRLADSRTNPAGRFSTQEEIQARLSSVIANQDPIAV
In test [7] the test system is Neuregulin-1 EGF-like domain. The test can be described thus: binders of neuregulin-1 EGF-like domain, primary screen, biochemical, small-molecule microarray, 635 nm fluorescence (AID 1081).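 Note: binding of the protein to compounds printed on small-molecule microarray slides.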 The conditions noted are these: small-molecule microarray binding, higher = more signal.
The nature of test [8]: FRG1 promoter luciferase signal modulators, primary screen, FRG1 inhibition for FSHD, cell-based, C2C12 myotubes, firefly/Renilla luciferase, luminescence (AID 1084). The conditions noted are these: higher = more signal, called active from +8 up or from −8 down.
A short description of test [9]: binders of probe aFST on microarray, primary screen, stem cell growth factor project, biochemical, small-molecule microarray, fluorescence 635/667 (AID 1086).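 Note: score merges 667 nm fluorescence with signal-to-noise of each printed compound spot.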 The settings on record: higher = more signal.
The nature of test [10]: binders of probe aHhip on microarray, primary screen, stem cell growth factor project, biochemical, small-molecule microarray, fluorescence 635/667 (AID 1087).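 Note: score merges spot fluorescence at 667nm with spot signal to noise ratio.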 The conditions noted are these: higher = more signal.
The subject of test [11] is PRMT1 (protein arginine N-methyltransferase 1). The test can be described thus: PRMT1 binders on small-molecule microarrays, primary screen, biochemical, small-molecule microarray, 635 nm fluorescence (AID 1088).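 Note: binding of Prmt1 protein to compounds spotted on small-molecule microarray slides.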 The conditions noted are these: small-molecule microarray binding, higher = more signal.
Test [12] is described as follows: yeast growth modulation, basal conditions, primary screen, YJM789 clinical isolate, OD600, 24 h (AID 1089).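 Note: growth of clinical yeast isolate S. cerevisiae YJM 789 seeded 1000 cells per well; test concentration not given here.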 The settings on record: S. cerevisiae YJM789 growth, higher = more signal, called active from +8 up or from −8 down.
The nature of test [13]: fission yeast growth modulation, primary screen, strain 972, OD600, 24 h, no modulator (AID 1090).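 Note: basal condition with compound alone and no growth modifier present; test concentration not given here.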 The conditions noted are these: S. pombe 972 growth, higher = more signal, called active from +8 up or from −8 down.
Test [14] can be described thus: S. cerevisiae growth modulation with rapamycin, primary screen, strain BY4716, OD600, 96 h (AID 1091). Note: test concentration not given here. The conditions noted are these: higher = more signal, called active from +8 up or from −8 down.
Test [15] concerns the target Torsin-1A-interacting protein 2 (Homo sapiens) (UniProt Q8NFQ8). The test can be described thus: LULL1 binders on small-molecule microarray, primary screen, cell lysate, human LULL1 lysate, 635/667 nm fluorescence (AID 1092).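 Note: probe is lysate of COS7 cells overexpressing human LULL1; score merges per-feature 667 nm fluorescence with signal-to-noise.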 The settings on record: hLULL1 lysate binding, 635 nm fluorescence, higher = more signal.
Test [16] is described as follows: E. coli growth modulation, two-sided OD650, primary screen, E. coli filamentation project, strain DRC41, 24 h (AID 1093).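 Note: MC1000 strain lacking acrAB efflux and sulA so SOS filamentation is blocked; test concentration not given here.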 The conditions noted are these: OD650, 24 h, higher = more signal, called active from +8 up or from −8 down.
Test [17] is described as follows: small-molecule microarray binders of probe aLefty2, primary screen, biochemical, biotinylated probe, 635/667 nm fluorescence (AID 1094).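 Note: score merges spot fluorescence near 667 nm with spot signal-to-noise ratio.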 The conditions noted are these: higher = more signal.
Test [18] has as its system Noggin (protein binding on small-molecule microarray). The test can be described thus: Noggin binders on small-molecule microarray, primary screen, biochemical, 635/667 nm fluorescence (AID 1095).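 Note: score merges 667 nm feature fluorescence with signal to noise over triplicate slides.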 The settings on record: 635 nm fluorescence, higher = more signal.
The target of test [19] is Neurogenic locus notch homolog protein 3 (Homo sapiens) (UniProt Q9UM47). The test can be described thus: NOTCH3 binders on small-molecule microarray, primary screen, biochemical, 635/667 nm fluorescence (AID 1096). The settings on record: NOTCH3 binding, 635 nm fluorescence, higher = more signal.
Sequence of Neurogenic locus notch homolog protein 3 (Homo sapiens) (Q9UM47 whole entry, looked up): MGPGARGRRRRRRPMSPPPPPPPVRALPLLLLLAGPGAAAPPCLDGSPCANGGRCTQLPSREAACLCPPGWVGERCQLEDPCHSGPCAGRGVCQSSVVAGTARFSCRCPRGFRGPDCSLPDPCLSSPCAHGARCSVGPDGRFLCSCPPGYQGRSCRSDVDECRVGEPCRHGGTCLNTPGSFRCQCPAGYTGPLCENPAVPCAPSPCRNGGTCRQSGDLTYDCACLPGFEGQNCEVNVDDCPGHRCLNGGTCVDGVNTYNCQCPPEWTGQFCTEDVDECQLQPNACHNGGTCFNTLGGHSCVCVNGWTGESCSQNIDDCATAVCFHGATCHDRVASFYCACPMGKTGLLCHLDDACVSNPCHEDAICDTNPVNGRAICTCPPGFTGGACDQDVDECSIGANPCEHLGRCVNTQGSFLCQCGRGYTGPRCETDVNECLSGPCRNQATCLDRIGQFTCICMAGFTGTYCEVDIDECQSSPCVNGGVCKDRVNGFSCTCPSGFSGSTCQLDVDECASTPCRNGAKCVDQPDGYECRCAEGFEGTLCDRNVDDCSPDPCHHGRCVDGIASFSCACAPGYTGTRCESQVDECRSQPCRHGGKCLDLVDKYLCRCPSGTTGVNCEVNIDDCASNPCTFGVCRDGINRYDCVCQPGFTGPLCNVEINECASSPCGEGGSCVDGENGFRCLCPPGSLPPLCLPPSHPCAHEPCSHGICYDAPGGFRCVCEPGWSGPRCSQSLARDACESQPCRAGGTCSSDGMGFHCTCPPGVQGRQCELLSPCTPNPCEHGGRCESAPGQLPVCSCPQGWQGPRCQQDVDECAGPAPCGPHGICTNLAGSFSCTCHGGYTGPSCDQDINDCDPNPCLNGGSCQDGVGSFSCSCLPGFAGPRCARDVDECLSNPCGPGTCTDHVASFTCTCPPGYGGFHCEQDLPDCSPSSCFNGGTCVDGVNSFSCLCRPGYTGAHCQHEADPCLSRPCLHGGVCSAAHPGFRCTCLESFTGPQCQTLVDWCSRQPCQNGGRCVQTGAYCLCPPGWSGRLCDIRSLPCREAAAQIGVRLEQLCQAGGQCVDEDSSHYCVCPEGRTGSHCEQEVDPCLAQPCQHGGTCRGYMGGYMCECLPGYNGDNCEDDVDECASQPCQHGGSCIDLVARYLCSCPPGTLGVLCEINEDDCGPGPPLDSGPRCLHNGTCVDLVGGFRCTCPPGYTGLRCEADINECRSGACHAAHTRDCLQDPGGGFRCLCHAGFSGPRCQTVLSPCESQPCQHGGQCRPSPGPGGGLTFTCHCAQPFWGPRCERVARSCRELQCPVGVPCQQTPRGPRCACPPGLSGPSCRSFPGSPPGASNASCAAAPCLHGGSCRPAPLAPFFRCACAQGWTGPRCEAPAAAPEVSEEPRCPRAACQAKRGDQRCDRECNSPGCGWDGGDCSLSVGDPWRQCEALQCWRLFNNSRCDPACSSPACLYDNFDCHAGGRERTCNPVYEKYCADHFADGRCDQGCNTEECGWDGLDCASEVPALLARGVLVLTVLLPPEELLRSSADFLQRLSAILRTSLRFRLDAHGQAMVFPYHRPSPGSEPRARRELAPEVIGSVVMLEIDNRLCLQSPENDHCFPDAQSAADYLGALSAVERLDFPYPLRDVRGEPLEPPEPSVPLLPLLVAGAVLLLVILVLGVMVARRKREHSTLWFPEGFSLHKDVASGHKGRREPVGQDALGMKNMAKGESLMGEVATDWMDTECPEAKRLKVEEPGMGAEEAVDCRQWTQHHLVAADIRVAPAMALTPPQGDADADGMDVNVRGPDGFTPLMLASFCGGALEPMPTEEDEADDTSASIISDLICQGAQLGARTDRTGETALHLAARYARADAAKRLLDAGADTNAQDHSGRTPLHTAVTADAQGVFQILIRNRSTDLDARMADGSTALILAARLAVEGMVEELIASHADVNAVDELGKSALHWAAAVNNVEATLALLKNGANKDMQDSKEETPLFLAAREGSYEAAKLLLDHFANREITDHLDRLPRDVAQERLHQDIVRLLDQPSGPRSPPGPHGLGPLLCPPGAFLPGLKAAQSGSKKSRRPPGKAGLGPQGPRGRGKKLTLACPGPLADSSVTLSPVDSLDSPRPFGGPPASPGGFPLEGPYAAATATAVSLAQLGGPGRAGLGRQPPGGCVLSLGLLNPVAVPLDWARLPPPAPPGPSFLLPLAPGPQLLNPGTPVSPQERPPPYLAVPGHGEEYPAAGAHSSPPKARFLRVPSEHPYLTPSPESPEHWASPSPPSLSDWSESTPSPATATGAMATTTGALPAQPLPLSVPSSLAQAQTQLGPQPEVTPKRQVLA
The nature of test [20]: small-molecule microarray binders of probe aEGFR, primary screen, biochemical, biotinylated probe, 635/667 nm fluorescence (AID 1097).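 Note: probe is a biotinylated anti-EGFR antibody binding compounds printed on slides; score combines fluorescence near 667 nm and signal to noise of each spot.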 The settings on record: higher = more signal.

Sequence of Torsin-1A-interacting protein 2 (Homo sapiens) (Q8NFQ8 whole entry, looked up): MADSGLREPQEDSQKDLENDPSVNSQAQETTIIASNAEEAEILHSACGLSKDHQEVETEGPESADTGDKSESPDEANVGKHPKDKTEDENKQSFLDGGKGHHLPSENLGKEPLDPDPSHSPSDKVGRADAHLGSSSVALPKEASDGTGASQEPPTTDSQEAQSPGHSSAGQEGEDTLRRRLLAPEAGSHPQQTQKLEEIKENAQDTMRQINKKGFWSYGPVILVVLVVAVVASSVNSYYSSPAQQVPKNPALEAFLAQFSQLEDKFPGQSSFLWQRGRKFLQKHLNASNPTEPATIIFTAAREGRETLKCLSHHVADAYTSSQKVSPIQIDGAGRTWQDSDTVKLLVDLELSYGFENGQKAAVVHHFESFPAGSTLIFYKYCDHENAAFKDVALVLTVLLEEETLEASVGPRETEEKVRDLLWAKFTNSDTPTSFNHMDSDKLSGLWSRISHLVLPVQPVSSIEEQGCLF

As to `CC(C)C[C@@H]1NC(=O)[C@@H]2C[C@H](C(=O)NCCCCCCNC(=O)CS)[C@H](c3cccc(OCCO)c3)N2C1=O`, the composite z-score is -0.514 in test [1]; 1.05 in [2]; 0.0379 in [3]; 0.968 in [4]; 1.34 in [5]; 1.21 in test [6]. The composite z-score is 1.39 in [7]; 0.756 in test [9]; -0.069 in [10]; 1.54 in test [11]; 2.84 in test [15]; -0.0124 in test [17]. The figures for the composite z-score in test [18], in test [19] and in [20] were 1.66, 1.02 and 0.0618, respectively. For the same compound, the z-score in test [8] is 0.509 (inactive); in test [12], 0.509 (inactive); in test [13], 0.679 (inactive); in test [14], 1.52 (inactive); in test [16] it was -0.616 (inactive).
Consider `O=C1NC(=O)C2C1C=CC(C(O)c1ccc([N+](=O)[O-])cc1)N2Nc1ccccn1` (stereo not given), for which the composite z-score in test [1] was 0.0895; in [2] it was -0.0755; in [3], -0.0442; in [4] it was 0.0525; in [5] it was 0.864; in test [6] it was 0.441. The composite z-score in [7] is 0.554; in test [9], -0.16; in test [10] it was -0.0074; in [11], -0.453; in test [15], 0.307; in test [17], -0.0218. For the same compound, the composite z-score is 0.241 in test [18], -0.432 in [19] and -0.0355 in test [20]. The z-score in [8] is 0.484 (inactive); in [12], -0.0716 (inactive); in [13], 0.917 (inactive); in [14], 0.346 (inactive); in [16], -0.562 (inactive).
Consider `O=C(NCc1ccccc1)[C@@H]1c2ccccc2C(=O)N(Cc2cc(C(F)(F)F)cc(C(F)(F)F)c2)[C@H]1c1ccc(CO)cc1`, for which the composite z-score in test [1] is -0.501; in test [2], 1.62; in test [3], -0.118; in [4] it was 0.409; in [5], 0.685; in test [6], 0.71. Besides, the composite z-score is 1.27 in test [7]; 0.423 in test [9]; 0.0505 in [10]; 1.53 in test [11]; 2.55 in test [15]; -0.0512 in [17]. The results for the composite z-score in test [18], in test [19] and in [20] were 1.37, 1.12 and 0.0453, respectively. Further, the z-score in [8] is -0.354 (inactive); in [12], 0.744 (inactive); in test [13] it was -0.077 (inactive); in [14], 0.296 (inactive); in [16], -1 (inactive).
As to `CCOC(=O)C[C@H]1[C@H](OC(=O)Cc2ccc3c(c2)OCO3)[C@@H](NC(=O)Cc2ccc(OC)cc2)c2cc(OCCCO)ccc2N1C(=O)Cc1ccc(OC)cc1`, the composite z-score in test [1] is -0.199; in test [2], 0.225; in [3] it was -0.128; in [4], 0.209; in [5], 0.121; in [6], 0.007. Besides, the composite z-score was 0.501 in test [7]; 0.255 in test [9]; 0.132 in [10]; 0.433 in [11]; 1.3 in test [15]; -0.0616 in test [17]. Further, the composite z-score is -0.102 in test [18], 0.194 in test [19] and -0.157 in test [20]. The z-score in test [8] was -3.1 (inactive); in [12], -0.449 (inactive); in test [13], 0.531 (inactive); in test [14] it was -0.495 (inactive); in test [16], 0.503 (inactive).
With `C=CCN1C(=O)[C@]2(O[C@H](CCn3cc([C@H](O)c4ccccc4)nn3)[C@@H]([Si](C)(C)c3ccc(OC)cc3)[C@@H]2C)c2cc(NC(=O)c3ccc(OC)cc3)ccc21`, the composite z-score is -0.255 in [1]; 0.39 in test [2]; -0.112 in test [3]; 0.141 in test [4]; 0.603 in test [5]; 0.0976 in [6]. The composite z-score in test [7] turned out to be 0.519; in test [9], 0.0019; in test [10], 0.0722; in [11], 1.55; in [15] it was 0.744; in test [17], 0.0352. The values for the composite z-score in [18], in test [19] and in test [20] were 0.423, 0.907 and -0.152, respectively. In addition, the z-score in test [8] is -2.62 (inactive); in [12] it was 0.323 (inactive); in test [13], -0.532 (inactive); in test [14], 0.567 (inactive); in test [16], 0.252 (inactive).
Consider `COCCOC(=O)N1C(=O)[C@@]2(c3cc(C#CCC(C(=O)OC)C(=O)OC)ccc31)[C@H](C(=O)Nc1nc3ccccc3s1)[C@H]1C(=O)O[C@H](c3ccccc3)[C@H](c3ccccc3)N1[C@@H]2c1ccc(O)cc1`, for which the composite z-score in [1] was -0.566; in [2], 0.304; in test [3], 0.412; in test [4], 0.742; in test [5], 1.45; in test [6], 0.158. The composite z-score is 1.3 in [7]; 0.805 in test [9]; 0.314 in [10]; 1.53 in test [11]; 2.51 in [15]; 0.0085 in test [17]. For the same compound, the values for the composite z-score in [18], in [19] and in test [20] were 0.92, 1.04 and 0.107, respectively. Moreover, the z-score in [8] is 0.203 (inactive); in test [12] it was 1.42 (inactive); in test [13], 0.431 (inactive); in [14] it was 1.16 (inactive); in test [16], 0.28 (inactive).
